# ± gives the standard deviation.
# T1: HaloTag-ATRX ADD domain (163-292)
# T1 chain: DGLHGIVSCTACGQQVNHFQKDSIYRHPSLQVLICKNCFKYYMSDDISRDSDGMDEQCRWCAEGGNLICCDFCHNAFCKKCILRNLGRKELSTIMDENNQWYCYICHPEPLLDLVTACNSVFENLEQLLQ
# Experiments:
# Assay in all cases: peptide microarray binding signal (635 nm), min-max normalized on array (fraction of array maximum); higher = stronger binding
# [1] = biological target: T1, HaloTag-ATRX ADD domain (163-292)
# Procedure, shortened: (§1)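 Within each library, mean intensities of triplicate spots were min-max scaled to give the binding signal. The spots were histone 13-mer peptide–cellulose conjugates on nitrocellulose with a Cy3 tracer, blocked overnight at 4°C. They were then probed for 1 h at 4°C using biotin-labelled HaloTag reader fusions (10 nM to 1 μM) with streptavidin-Alexa Fluor 647 or rabbit histone antibodies (1:10,000 to 1:2,000) with anti-rabbit Alexa 647, and scanned at 635 nm for signal and 532 nm for misprints on an Axon GenePix 4000B.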
# [2] = biological target: HaloTag-ING2 PHD (mouse Ing2 200-280)
# Procedure, shortened: as §1
# [3] = biological target: anti-H3K4me3 antibody ab8580
# Procedure, shortened: as §1
# [4] = biological target: anti-H3K9me3 antibody ab8898
# Procedure, shortened: as §1
# [5] = peptide region: H3 50-62, peptide modifications: H3K56ac, binder concentration: 1:2,000 dilution
# [6] = peptide region: H3 50-62, peptide modifications: H3K56ac, binder concentration: 1:10,000 dilution
# [7] = peptide region: H3 73-85, peptide modifications: H3K79ac, binder concentration: 1:2,000 dilution
# [8] = peptide region: H3 73-85, peptide modifications: H3K79ac, binder concentration: 1:10,000 dilution
# [9] = peptide region: H3 50-62, peptide modifications: H3K56ac H3S57ph, binder concentration: 1:2,000 dilution
# [10] = peptide region: H3 50-62, peptide modifications: H3K56ac H3S57ph, binder concentration: 1:10,000 dilution
# [11] = peptide region: H3 50-62, peptide modifications: H3T58ph, binder concentration: 1:2,000 dilution
# [12] = peptide region: H3 50-62, peptide modifications: H3T58ph, binder concentration: 1:10,000 dilution
# [13] = peptide region: H3 50-62, peptide modifications: H3K56ac H3T58ph, binder concentration: 1:2,000 dilution
# [14] = peptide region: H3 50-62, peptide modifications: H3K56ac H3T58ph, binder concentration: 1:10,000 dilution
binder,measurement,setting,value
EIRRYQKSTELLI [H3 50-62 E I R R Y Q Kac S T E L L I],peptide microarray binding signal,"[1]; peptide region: H3 50-62, peptide modifications: H3K56ac, binder concentration: 50 nM",0.0121 ± 0.00021
same,peptide microarray binding signal,"[1]; peptide region: H3 50-62, peptide modifications: H3K56ac, binder concentration: 500 nM",0.0135 ± 0.0015
same,peptide microarray binding signal,"[2]; peptide region: H3 50-62, peptide modifications: H3K56ac, binder concentration: 10 nM",0.00913 ± 0.00065
same,peptide microarray binding signal,"[2]; peptide region: H3 50-62, peptide modifications: H3K56ac, binder concentration: 100 nM",0.0108 ± 0.00062
same,peptide microarray binding signal,[3]; [5],0.0016 ± 0.00024
same,peptide microarray binding signal,[3]; [6],0.00211 ± 0.00015
same,peptide microarray binding signal,[4]; [5],0.00222 ± 0.00049
same,peptide microarray binding signal,[4]; [6],0.00173 ± 6.6e-05
EIAQDFKTDLRFQ [H3 73-85 E I A Q D F Kac T D L R F Q],peptide microarray binding signal,"[1]; peptide region: H3 73-85, peptide modifications: H3K79ac, binder concentration: 50 nM",0.003981 ± 1.6e-05
same,peptide microarray binding signal,"[1]; peptide region: H3 73-85, peptide modifications: H3K79ac, binder concentration: 500 nM",0.0121 ± 0.0025
same,peptide microarray binding signal,"[2]; peptide region: H3 73-85, peptide modifications: H3K79ac, binder concentration: 10 nM",0.00537 ± 0.00042
same,peptide microarray binding signal,"[2]; peptide region: H3 73-85, peptide modifications: H3K79ac, binder concentration: 100 nM",0.00298 ± 0.00043
same,peptide microarray binding signal,[3]; [7],0.00166 ± 0.00016
same,peptide microarray binding signal,[3]; [8],0.00428 ± 0.00088
same,peptide microarray binding signal,[4]; [7],0.0114 ± 0.0038
same,peptide microarray binding signal,[4]; [8],0.0106 ± 0.0027
EIRRYQKSTELLI [H3 50-62 E I R R Y Q Kac Sph T E L L I],peptide microarray binding signal,"[1]; peptide region: H3 50-62, peptide modifications: H3K56ac H3S57ph, binder concentration: 50 nM",0.00069 ± 9.4e-06
same,peptide microarray binding signal,"[1]; peptide region: H3 50-62, peptide modifications: H3K56ac H3S57ph, binder concentration: 500 nM",0.00119 ± 4e-05
same,peptide microarray binding signal,"[2]; peptide region: H3 50-62, peptide modifications: H3K56ac H3S57ph, binder concentration: 10 nM",0.00197 ± 4.2e-05
same,peptide microarray binding signal,"[2]; peptide region: H3 50-62, peptide modifications: H3K56ac H3S57ph, binder concentration: 100 nM",0.000567 ± 6.4e-06
same,peptide microarray binding signal,[3]; [9],5.66e-05
same,peptide microarray binding signal,[3]; [10],0.000399 ± 2.6e-05
same,peptide microarray binding signal,[4]; [9],0.000861 ± 5.4e-05
same,peptide microarray binding signal,[4]; [10],0.000577 ± 6.2e-06
EIRRYQKSTELLI [H3 50-62 E I R R Y Q K S Tph E L L I],peptide microarray binding signal,"[1]; peptide region: H3 50-62, peptide modifications: H3T58ph, binder concentration: 50 nM",0.000784 ± 1.1e-05
same,peptide microarray binding signal,"[1]; peptide region: H3 50-62, peptide modifications: H3T58ph, binder concentration: 500 nM",0.00119 ± 3e-05
same,peptide microarray binding signal,"[2]; peptide region: H3 50-62, peptide modifications: H3T58ph, binder concentration: 10 nM",0.00209 ± 3.2e-05
same,peptide microarray binding signal,"[2]; peptide region: H3 50-62, peptide modifications: H3T58ph, binder concentration: 100 nM",0.000425 ± 4.9e-06
same,peptide microarray binding signal,[3]; [11],0.000151 ± 3.3e-06
same,peptide microarray binding signal,[3]; [12],0.000114 ± 1.3e-06
same,peptide microarray binding signal,[4]; [11],0.0006041 ± 5.5e-06
same,peptide microarray binding signal,[4]; [12],0.000519 ± 5.6e-06
EIRRYQKSTELLI [H3 50-62 E I R R Y Q Kac S Tph E L L I],peptide microarray binding signal,"[1]; peptide region: H3 50-62, peptide modifications: H3K56ac H3T58ph, binder concentration: 50 nM",0.00141 ± 1.8e-05
same,peptide microarray binding signal,"[1]; peptide region: H3 50-62, peptide modifications: H3K56ac H3T58ph, binder concentration: 500 nM",0.001381 ± 1.3e-05
same,peptide microarray binding signal,"[2]; peptide region: H3 50-62, peptide modifications: H3K56ac H3T58ph, binder concentration: 10 nM",0.002924 ± 2.8e-05
same,peptide microarray binding signal,"[2]; peptide region: H3 50-62, peptide modifications: H3K56ac H3T58ph, binder concentration: 100 nM",0.00149 ± 1.5e-05
same,peptide microarray binding signal,[3]; [13],0.0004719 ± 4.7e-06
same,peptide microarray binding signal,[3]; [14],0.000514 ± 5.5e-06
same,peptide microarray binding signal,[4]; [13],0.000468 ± 1.8e-05
same,peptide microarray binding signal,[4]; [14],0.00104 ± 5.9e-05
